Rows were chosen to be rich in hits. Some 12% of all compounds tested hit in one or more screens of this group.
CHX counter: counter-screen for Shiga toxin inhibitors: cycloheximide protein synthesis inhibition. cell reporter, cycloheximide protein synthesis inhibition counterscreen. max response, %. 300,000 compounds, 12% hits; in the data active means max response mostly above about 13%, no sharp cut-off; inactive means mostly below about 14%; further: read at 38.3 µM for the half of the compounds with a filed dose; 0% is about no effect
FMDV antiviral: antivirals against foot and mouth disease virus | FMDV antiviral cell-based qHTS | Potency, µM (doses to about 57.9 µM), for the others: at the highest dose activity change, negative = inhibition, actives largely listed as inhibitors | 410,000 compounds, 1.2% hits | AID 1159524; calls by dose curve; tested in HEK293T cells; further: read-out not given here; potency means the concentration at half of the fitted maximal effect; on the % scale 0 is the no-effect control and ±100 the full control effect; nearly all actives have a fitted effect of over 45% in size
Shiga toxin inh: Shiga toxin inhibition | Vero cells, Shiga toxin protein synthesis inhibition reporter | AID 2315 | inhibition, % at 38.7 µM | 290,000 compounds, 9.2% hits; in the data active means inhibition mostly above about 28%, no sharp cut-off; inactive means mostly below about 43%; further: 0% is about no effect
Sm TGR block: S. mansoni TGR enzyme inhibition; purified TGR, DTNB reduction, TNB absorbance 405 nm; Potency, µM (highest dose often 114 µM), for inactives: top-dose activity change, negative = inhibition, actives largely listed as inhibitors; 360,000 compounds, 3% hits; active means well fitted inhibition curve with a large enough effect; inconclusive means small, poorly fitted or top-dose-only effect; inactive means no such curve, though single readings can be large or run the other way; further: potency means the concentration at half of the fitted maximal effect; on the % scale 0 is the no-effect control and ±100 the full control effect; nearly all actives have a fitted effect of over 60% in size
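First, TGR (20 nM dispensed) and NADPH were mixed with compound. Second, a 15 min room-temperature incubation followed. Third, further NADPH and then DTNB were added to start the reaction. Finally, TNB absorbance was monitored kinetically.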
Starred values were filed as active, the others as inactive; i = inactive; ? = inconclusive; / = no result shown; + = active, no number; [ ] = another dose, or the depositor's remark.

SMILES	CHX counter	FMDV antiviral	Shiga toxin inh	Sm TGR block
CCOc1ccc(-n2nc3ccc(NC(=O)CC)cc3n2)cc1	30.6*	44.2%	55.4*	-29.8%
Cn1c(NC(=O)c2cccnc2)nc2ccccc21	37.9*	30.2%	+	-7.0%
CC(=O)N1CCN(Cc2nc3cc(NC(=O)c4cccs4)ccc3n2C)CC1	1.3	-11.0%	-7.1	-5.6%
CS(=O)(=O)c1ccc2nc(NC(=O)CCS(=O)(=O)c3ccccc3)sc2c1	-3.2	-19.9%	-8.1	?
CCCCNC(=O)Nc1ccccc1C(=O)Nc1ccc(OC)cc1	-0.3	17.7%	-10.4	3.0%
COc1ccc(-c2ccc(-c3noc(-c4ccco4)n3)c(OC)n2)cc1	23.1*	45.1%	50.9*	-21.2%
COC(=O)c1ccc2nc(NC(=O)CN3C(=O)CCC3=O)sc2c1	19.0	11.5%	16.0	4.0%
O=C(NCc1ccccc1)c1ccc(Br)cc1Br	22.6*	57.6%	+	6.5%
COCCCNC(=S)N/N=C/c1ccc(OC)cc1	10.0*	5.0%	12.5	-31.1%
O=C(Cn1cc2ccccc2n1)N1CCOc2ccc(C(O)C3CCCCC3)cc2C1 (stereo not given)	/	-12.5%	/	/
CS(=O)(=O)N1CCC(n2c(C(F)(F)F)nc3cccnc32)CC1	/	-11.3%	/	-3.7%
COc1ccc(OC)c(C2CC(=O)N3CN(c4ccc(C)c(Cl)c4)CSC3=C2C#N)c1 (stereo not given)	-4.7	0.3%	-4.2	20µM*
CCN1C(=O)/C(=C/c2nc3ccccc3c(=O)n2-c2ccc(C)cc2)c2ccccc21	15.8	?	10.0	3.6%
O=C(NCCCc1nc2ccccc2n1Cc1ccccc1F)c1ccco1	/	-19.3%	/	2.4%
Cc1ccc(-n2nc3c(N4CCC(C(=O)NC5CCCCC5)CC4)nnc(C)c3c2C)cc1	/	-8.8%	/	-4.7%
Cc1ccc(-c2nn3c(C)nnc3s2)cc1N	15.9*	60.4%	48.2	-25.4%
Cc1[nH]c(=S)c(C#N)c(-c2ccccc2)c1C(=O)Nc1ccccc1	-0.8	-11.7%	24.0	-4.9%
Cc1ccc(N2CCN(Cc3nnc(-c4ccc5c(c4)OCO5)o3)CC2)c(C)c1	/	-9.1%	/	10.7%
C/C=C/c1ccc(OCCOc2cc(C=O)ccc2OC)c(OC)c1	52.1*	44.3%	62.3*	-12.4%
Cn1c(C(O)C(O)c2ccccc2)nc2ccccc21 (stereo not given)	7.9	24.5%	2.0	-3.2%
Cc1nc2nc(SCC(=O)NC3CCC(C)CC3)nn2c(C)c1Cc1ccccc1 (stereo not given)	/	-16.8%	/	-13.9%
O=C(Nc1cc(Cl)cc(Cl)c1)c1ccc(F)c(S(=O)(=O)NC2CCCC2)c1	/	-8.8%	/	-2.0%
Cn1ccnc1SCCNC(=O)CCc1nnc(CCc2ccccc2)o1	8.4	1.3%	28.4	11.0%
Cc1ccccc1C(=O)NC(=S)NCCc1ccccc1	7.1	0.5%	25.5	7.08µM*
O=C1CC(c2ccc(O)c(O)c2)Oc2c1ccc(O)c2O (stereo not given)	4.6	9.9%	0.6	56.2µM*
SMILES	CHX counter	FMDV antiviral	Shiga toxin inh	Sm TGR block
O=C(CC1Sc2ncnn2C1=O)Nc1ccc(Br)cc1 (stereo not given)	-2.5	-9.5%	-2.6	1µM*
Cc1ccc(-c2nn3c(=O)c(C)nnc3s2)cc1	26.7*	/	23.4	-0.1%
O=c1c(-c2ccc(F)c(F)c2)nc2cncnc2n1Cc1ccc(F)cc1	/	-24.0%	/	/
CN(C)c1ccc(-c2cc(C3C4C=CCCC4(C)C(=O)N3Cc3ccccc3)ccc2F)cc1 (stereo not given)	5.1	/	41.2	/
Cc1ccc(/C=[N+](\[O-])c2ccc(N(C)C)cc2)c2nsnc12	33.6*	0.0%	84.9*	28.2µM*
CCOc1ccc2nc(SCC(=O)c3cccs3)sc2c1	41.8*	55.7%	139.3*	-4.0%
NC(=O)NC(=O)CSc1nc2sc(-c3ccccc3)cc2c(=O)n1-c1ccccc1	11.0*	?	19.9	-0.8%
COc1ccccc1OCCn1nnc2ccccc21	34.1*	52.9%	103.5*	-1.0%
CCOC(=O)c1c(N)sc(C(=O)Nc2ccccc2F)c1C	36.7*	44.0%	36.8	/
Cc1cccnc1NC(=O)Nc1cccs1	23.8	33.6%	35.3	-23.2%
Cc1ccc(CNC(=O)c2c(-c3cccc(Br)c3)noc2C)o1	/	-29.4%	/	?
CCOC(=O)CSCc1cn2cc(Cl)ccc2n1	23.5*	32.4%	53.9	-2.9%
Cc1cc(Nc2ccccc2)n(C(=O)c2ccc(Cl)cc2)n1	34.6*	/	71.7*	-1.4%
Cn1c(=N)n(CC(=O)c2ccc(Br)cc2)c2ccccc21	/	-9.0%	/	/
Cc1ccc(CCNc2ccccc2)c[n+]1[O-]	15.1*	29.3%	11.3	15.9%[11.4 µM]
c1ccn2cc(CSC3=NCCS3)nc2c1	28.7*	29.5%	121.1*	-1.0%[11.4 µM]
Clc1ccc2nc(CSc3ncn[nH]3)cn2c1	15.5*	36.4%	55.8	/
O=C(NCc1ccccn1)c1cc(-c2ccc(Br)cc2)nc2ccccc12	-2.0	-21.4%	-3.7	-1.2%
Cc1ccc(-c2nc(CCNC(=O)C(=O)Nc3ccc(C)c(C)c3)cs2)cc1	/	-18.3%	/	2.2%
CN(C)c1cccc2c(S(=O)(=O)N3CCCC3)cccc12	34.4*	-7.2%	27.0	-0.3%
CCC(=O)Nc1sc(C(=O)Nc2ccccc2F)c(C)c1C(=O)OC	6.9	46.4%	52.3*	6.4%
CCCCCCCCOc1ccc(C2CC(=O)NC2=O)cc1 (stereo not given)	-3.0	-7.1%	-3.9	100µM*
Cc1ccc(S(=O)(=O)Nc2nc3c(s2)C(=O)CC(C)(C)C3)cc1	8.6	-7.1%	-14.8	/
O=C(CN1CCOCC1)c1ccc(Br)cc1	5.6	2.9%	7.5	35.5µM*
COc1ccc(NC2C[C@H]3CCCC(=O)N4CC[C@@H](C2)[C@@H]34)cc1 (stereo not given in full)	-0.8	/	i	/
SMILES	CHX counter	FMDV antiviral	Shiga toxin inh	Sm TGR block
Cc1cccn2cc(-c3ccccc3)nc12	51.6*	-4.4%	63.6*	-0.5%
Cc1cc2c(=O)oc(-c3ccccc3Br)nc2s1	-0.7	-6.9%	3.2	?
CSc1ccccc1OCc1cc(C(=O)NCCc2ccco2)no1	35.4*	27.9%	58.6*	-22.6%
O=[N+]([O-])c1cc([N+](=O)[O-])c2cc(-c3cccnc3)[nH]c2c1	/	4.3%	/	/
C=CCn1cccc(C(=O)Nc2ccc(OC)cc2OC)c1=O	32.6	27.4%	40.3	-4.0%
O=P(c1ccccc1)(c1nc2ccccc2s1)N1CCOCC1 (stereo not given)	-5.0	17.8%	-23.5	50.1µM*
Cc1ccc(S(=O)(=O)Nc2cccc(-c3cn4cccc(C)c4n3)c2)cc1	/	75.2%	/	6.9%
O=C(CC(C(=O)c1ccccc1)c1ccccc1)c1ccccc1 (stereo not given)	/	8.4%	/	/
COc1ccc(CC(=O)OCC(=O)Nc2ccc(C(=O)Nc3ccc(OC)cc3)cc2)cc1	-0.7	22.9%	14.8	10.5%
O=[N+]([O-])c1ccc2nc(-c3cccnc3)[nH]c2c1	21.3*	28.8%	59.7	9.1%
COc1ccccc1N1CCN(C(CNC(=O)C(=O)NCCc2ccccc2)c2cccnc2)CC1 (stereo not given)	/	25.1µM*	/	1.8%
CCN(CC)S(=O)(=O)c1ccc2nc(NC(=O)c3cccs3)sc2c1	48.0*	47.6%	64.8*	1.7%
